Assay outcomes (PubChem)
Rows were chosen to be rich in hits. Some 6.5% of all compounds tested hit in one or more screens of this group.
Spn MK inh: blocks S. pneumoniae mevalonate kinase; purified MK, PK/LDH-coupled NADH absorbance 340 nm; inhibition, % at 10 µM; hit rate 0.48% among 65,000; AID 555;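 active = ranked among the strongest by inhibition in the single 10 µM screen, a fixed top-ranked set picked for dose follow-up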
Spn DPM-DC inh: blocks S. pneumoniae diphosphomevalonate decarboxylase; hit rate 0.49% among 65,000; calls only at 10 µM; purified DPM-DC, PK/LDH coupled NADH fluorescence; AID 556;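 active = the 320 compounds with the highest percent inhibition in the single-dose primary screen, excluding strongly autofluorescent ones, cut at about 32% in these data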;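 note: kinetic rate of NADH fluorescence loss reporting ADP formed by the decarboxylase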
Spn PMK inh: blocks S. pneumoniae phosphomevalonate kinase. purified PMK, PK/LDH-coupled NADH absorbance 340 nm. inhibition, % at 10 µM. hit rate 0.49% among 65,000. AID 539;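 active = top-ranked compounds by inhibition in the single 10 µM screen, taking a fixed number of the strongest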;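 note: 0% = full reaction with DMSO carrier and 100% = background rate without enzyme reaction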
NADH enzymes: inhibitors of enzymes used to reach an NAD/NADH endpoint; coupled PK/LDH NADH assays, four targets; IC50, µM (series often up to 10 µM), for inactives: at the top dose inhibition; hit rate 0.02% among 65,000; AID 774;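 active = single-dose screening hits from any of four coupled enzyme assays that gave an IC50 when retested across doses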;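 note: the DPM-DC format reads NADH fluorescence rather than 340 nm absorbance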
Autofluor 339: intrinsic fluorescence of library compounds, ex339/em460 – biochemical, MLSMR library, data from DPM-DC assay, artefact control, profiling panel. compound autofluorescence, ex339/em460 nm, NADH buffer; hits give high values; 1 = no-compound wells, NADH background. hit rate 5.5% among 65,000. fluorescence fold increase at 10 µM;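 active = at 10 µM, mean starting fluorescence two-fold or more over control wells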;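 note: signal is the first read of a kinetic run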
A340 absorber: absorbance at 340 nm | 65,000 tested, under 10 active | AID 708 | compound absorbance at 340 nm, fold over control | fold change at 10 µM;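 active = at 10 µM dose, initial 340 nm absorbance at least 2 fold that of control wells; inactive = change under 2 fold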;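 note: initial absorbance extrapolated from kinetic A340 decline of NADH oxidation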
* hit, by the source's call; i = inactive; x = no result given; + = active, no number; [ ] = dose if it differs, or a comment.

SMILES	Spn MK inh	Spn DPM-DC inh	Spn PMK inh	NADH enzymes	Autofluor 339	A340 absorber
C#CCOc1ccc2c(C)cc(=O)oc2c1	8	x	7	8%	3.9*	1
CCCCc1cc(=O)oc2c(CN(C)C)c(O)ccc12	10	x	8	9%	3.6*	1.1
O=C(CSc1nc2ccccc2c(=O)n1Cc1ccco1)NCc1ccccc1	7	i	0	3%	1	1
Cc1ccsc1CN1CCN(c2ccccn2)CC1	45*	i	0	15%	1.1	1
CC(NC(=O)CSc1ncccn1)c1ccccc1 (configuration not stated)	7	i	1	3%	1	0.99
Cc1ccc(-c2noc(-c3cccs3)n2)cc1	4	i	0	1%	1.1	1.1
CCOc1ccc2nc(-c3ccccc3)[nH]c2c1	10	x	4	7%	4*	0.99
O=C(COC(=O)c1cc(=O)[nH]c2ccccc12)NC(=O)NC1CCCCC1	0	i	13	9%	2*	1.1
CCOC(=O)Nc1nnc(-c2ccccc2OC)s1	6	x	12	2%	2.8*	1
COCCN(CCOC)Cc1c(O)ccc2c3c(c(=O)oc12)CCC3	9	x	19	14%	2*	1.2
Cc1n[nH]c(C)c1S(=O)(=O)Nc1ccc2c(c1)OCCO2	0	i	15	4%	1.1	1
CCc1nnc(NC(=O)C(C)Sc2ccccc2)s1 (configuration not stated)	9	i	4	4%	1	0.99
COc1ccc(CNC(=O)CSc2nnc(C)s2)cc1	0	i	0	0%	1.1	1
COc1ccc(CNc2nc3c(c(C(F)(F)F)n2)CCCCC3)cc1	8	i	0	3%	1.4	1.1
CC(=O)Cc1nsc(NC(=O)c2cc(-c3ccccc3Cl)oc2C)n1	11	i	11	7%	1.3	1
Oc1ccc(CN2CCCCC2)nc1-c1ccccc1	0	i	0	5%	3.3*	1.1
CC(C)OC(=O)c1c(NC(=O)c2cccs2)sc2c1CCCC2	0	x	0	0%	2.2*	1.1
CCOC(=O)C(CC)Sc1nc2c(cnn2-c2ccccc2)c(=O)[nH]1 (configuration not stated)	13	i	6	7%	1.2	1
O=S1(=O)CCC(SCc2nc3sccn3c2Br)C1 (configuration not stated)	5	i	6	4%	1.1	1
CC1=C(C(=O)OCCOC(C)C)C(c2cccnc2)C2=C(CCCC2=O)N1 (configuration not stated)	2	x	1	2%	2.2*	1.1
Nc1c(C(=O)NC2CCCCC2)nsc1C(=O)OCC(=O)NC1CCCCC1	11	i	11	17%	3.1*	1
C=CCN(CC=C)c1nc2ccccc2nc1C(C#N)C(=O)OCCOC (configuration not stated)	5	i	7	10%	2.2*	1
CN(C)c1ccc(-c2nnn(CC(=O)Nc3ccccc3N3CCOCC3)n2)cc1	3	i	7	4%	1.3	1
COc1ccc(-c2[nH]nc3oc(=O)cc(C)c23)cc1	7	x	3	5%	2.2*	1
CN1CCN(c2ccccc2NC(=O)C(Cc2ccccc2)n2cccc2)CC1 (configuration not stated)	0	i	19	6%	1.1	1.1
SMILES	Spn MK inh	Spn DPM-DC inh	Spn PMK inh	NADH enzymes	Autofluor 339	A340 absorber
CCOC(=O)c1sc(=NC(=O)c2ccc(S(=O)(=O)N3CCOCC3)cc2)n(C)c1C	8	i	14	9%	1.6	1.1
CCOC(=O)c1cc2c(=O)n3cccc(C)c3nc2n(CCc2ccc(OC)c(OC)c2)c1=N	10	i	12	7%	1.2	1
O=c1cccccc1NCc1ccccc1	5	+	1	13%	1.1	1.1
COc1ccc(Cn2c(C)nc3c(c2=O)c2nc4ccccc4nc2n3Cc2ccco2)cc1	9	i	2	9%	1.5	1
COCCCNC(=O)CSC1=Nc2ccccc2C2=NC(CC(=O)NCc3ccccc3)C(=O)N12 (configuration not stated)	13	i	16	15%	3.4*	1
CCCCC(C(=O)NCCC(C)C)N(CCCN1CCOCC1)C(=O)c1snc(C(N)=O)c1N (configuration not stated)	3	i	13	7%	2.1*	1.1
CCc1ccc2[nH]cc(C(=O)N3CCCCCC3)c(=O)c2c1	5	i	10	6%	1	1.1
COc1cc(NC(=O)c2nnn(Cc3ccc(SC)cc3)c2N)cc(OC)c1	1	i	1	1%	1.1	1
COC(=O)c1[nH]c2cccc(OC)c2c1NC(=O)CCN1CCC(C)CC1	0	i	15	8%	2	1.1
CCOC(=O)c1sc2nc(C)cc(C)c2c1N	6	x	8	4%	2.4*	1
COC(=O)c1oc2ccc(OC)cc2c1N	2	i	20	8%	2.6*	1
COc1ccc2[nH]cc(C(=O)N3CCCCC3)c(=O)c2c1	9	i	2	5%	2.1*	1.1
CCn1cc(C(=O)NCc2ccco2)c(=O)c2cc(F)c(N3CCN(C(=O)c4ccco4)CC3)cc21	3	+[fluoresces]	10	4%	2.4*	1
Cc1ccccc1-n1c(=O)cc(NCc2ccc3c(c2)OCO3)[nH]c1=O	3	i	6	3%	1.1	0.99
O=C(NCc1nnc(SCC(=O)N2CCN(c3ccccc3)CC2)o1)c1ccco1	42*	i	12	18%	1.2	1
CC(=O)N1CCC(C(=O)Nc2ccccc2)(N(Cc2ccccc2)C(=O)c2cccnc2)CC1	7	i	3	3%	1.1	1
CCCCn1c(=O)n(C)c(=O)c2c(C(F)(F)F)cc(-c3ccncc3)nc21	0	x	12	6%	2.1*	1.1
FC(F)(F)c1cccc(N2CCN(Cc3cccnc3)CC2)c1	56*	i	1	9%	1	1
